Sampled rows, rich in hits. Any-hit rate of the full collection: about 19%.
TDP1 cell CPT – DT40-hTDP1 cell growth loss with CPT | chicken DT40 Tdp1-/-;hTDP1 cells + 20 nM CPT, ATP luminescence, 48 h | Potency, µM (titrated, usually from 46.2 µM), for the others: top-dose activity change, negative = growth inhibition, usual class: inhibitors | 12% of 420,000 active | AID 686979; further: potency means the concentration at half of the fitted maximal effect; nearly all actives have a fitted effect of over 55% in size
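Cell growth measured by CellTiter-Glo luminescence after a minimum 48 h, 37 C compound exposure with 20 nM CPT in Tdp1-knockout DT40 cells stably expressing hTDP1, seeded 400/well; qHTS titration format.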
HT1080 IDH1KD tx – HT-1080 IDH1 knockdown cell toxicity (counter line); HT-1080 IDH1 knockdown viability, ATP luminescence, 48 h; Potency, µM (titrated, usually from 46.1 µM), for the others: at the top dose activity, negative = toxicity, hits mostly cytotoxic; 2% of 360,000 active;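 further: potency means the concentration at half of the fitted maximal effect; 0% = DMSO wells and -100% = cell-free medium wells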
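Cytotoxicity counter-line: IDH1KD HT-1080, 48 h, CellTiter-Glo. Curves classed by r2, magnitude and activity.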
IL-1B inflam inh – inflammasome signaling inhibition, IL-1 beta readout; THP-1 LPS/ATP IL-1B secretion, AlphaLISA, 16 h; hits give low values; activity change, % at 57.5 µM; 4.7% of 360,000 active; AID 743279; in the data active means activity change below about -50%; inconclusive means mostly about -30% to -49%
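Secreted IL-1B measured by AlphaLISA bead assay after 16 h compound exposure of THP-1 cells; compounds (final up to 57.5 uM) added 1 h before LPS (250 ng/mL) and ATP (1.25 mM) stimulation; lower signal means less secretion.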
HT1080NT lethal – kills 2HG-producing HT-1080-NT fibrosarcoma cells | AID 686970 | 1.6% of 360,000 active | Potency, µM (doses to about 46.1 µM), without a hit: at the top dose activity, negative = less viability, most hits filed as cytotoxic | HT-1080-NT fibrosarcoma viability, CellTiter-Glo ATP luminescence, 48 h;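 further: NT is the 2HG producing partner of a matched IDH1 knockdown line; potency means the concentration at half of the fitted maximal effect; 0% = DMSO-treated cells and -100% = media-only wells without cells; nearly all actives have a fitted effect of over 55% in size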
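Read-out is CellTiter-Glo luminescence after 10 minutes at room temperature, following 48 hours' compound treatment of HT-1080-NT cells (750 cells/well, RPMI, 5% FBS, 37 degrees C).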
TDP1 cell noCPT – qHTS for Inhibitors of human tyrosyl-DNA phosphodiesterase 1 (TDP1): qHTS in cells in absence of CPT | DT40 Tdp1-/- hTDP1 cells, no CPT, ATP luminescence, 48 h | Potency, µM (top dose mostly 46.2 µM), inactives show at the top dose activity change, negative = growth inhibition, hits mostly inhibitors | 15% of 420,000 active; further: potency means the concentration at half of the fitted maximal effect; nearly all actives have a fitted effect of over 55% in size
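Chicken DT40 Tdp1-/- cells complemented with human TDP1, screened without camptothecin (DMSO vehicle only), 400 cells/well. Compounds pin-transferred, cells incubated at 37 °C for at least 48 hr. Growth read as ATP-dependent luminescence (CellTiter-Glo, 30 min at RT).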
The depositor's hits bear a star; ? = inconclusive; · = no result shown; [ ] = another dose, or the depositor's remark. Unless noted, the call rests on the fitted dose curve; in most records, active means well fitted curve in the direction sought with a large enough effect; inconclusive means small, poorly fitted or top-dose-only effect, or another doubt; inactive means no such curve, though single readings can be large; an effect the other way counts as inactive or inconclusive. Unless noted, on the % scale 0 is the no-effect control and ±100 the full control effect.

SMILES	TDP1 cell CPT	HT1080 IDH1KD tx	IL-1B inflam inh	HT1080NT lethal	TDP1 cell noCPT
CO/N=C/c1c(-c2ccc(Cl)cc2)nc2cc(C)ccn12	?	-2.9%	-52.3*	-3.5%	?
O=C(NCCc1ccccn1)c1cc(-c2cccc3ccccc23)nc2ccccc12	25.9µM*	-4.7%	-14.2	-8.3%	?
COCCn1c(=O)[nH]c(=O)c2c1nc(-c1ccc(-c3ccc(Cl)cc3[N+](=O)[O-])o1)n2Cc1ccccc1	16.4µM*	?	38.7	?	23.1µM*
COc1ccccc1Nc1nc(Cl)c(C=O)s1	?	-0.7%	-53.3*	-8.2%	?
CC(C)(C)n1nnnc1C(c1ccccc1)N1CCN(C(=O)c2ccco2)CC1 (stereo not given)	-2.2%	14.6%	-11.1	12.8%	?
Cc1c(C(=O)NCC(c2ccc(Cl)cc2)N2CCOCC2)oc2ccccc12 (stereo not given)	16.4µM*	·	·	·	23.1µM*
COc1ccc(C2/C=C\CN(C(=O)c3ccccc3)[C@H](Cc3ccccc3)C(=O)N2Cc2ccc(F)cc2)cc1 (stereo not given in full)	20.6µM*	-3.4%	4.1	-7.6%	14.6µM*
Cc1ccccc1NC(=O)C1Cc2ccccc2CN1C(=O)c1ccco1 (stereo not given)	-16.2%	5.0%	?	19.8%	-21.6%
COC(=O)c1ccc(C(=O)Nc2ccc(C(C)C)cc2N)cc1	3.6%	-1.8%	69.8	-8.7%	-22.2%
O=C1C(=Cc2ccccc2Cl)CCc2ccccc21	-73.8%	?	?	?	?
CCOC(=O)/C(=C\c1cccc(O)c1)c1nc2sc(C)c(C)c2c(=O)[nH]1	9.2µM*	?	-101.8*	?	23.1µM*
CCC1Oc2ccc(C)cc2N(CC(=O)N2CCN(c3ccc(F)cc3)CC2)C1=O (stereo not given)	20.6µM*	0.8%	-25.3	-5.7%	18.4µM*
O=C(CCc1nnc(CCCCc2ccccc2)o1)NCCN1CCCCC1=O	-10.8%	21.0%	16.5	9.5%	-18.4%
CN(C)c1nc(-c2cccnc2)nc(-c2ccccc2)c1C#N	-22.8%	0.3%	4.8	5.6%	?
CCn1nc(C)cc1C(=O)N1CCC2(CC1)c1ccccc1[C@@H](NC(=O)c1cccnc1)[C@@H]2O	0.3%[9.04 µM]	·	·	·	-7.6%
COC(=O)c1ccc(NC(=S)NC2CCCCC2C)cc1 (stereo not given)	23.1µM*	?	-5.3	?	25.9µM*
COc1cc2c(cc1OC)C(C(=O)NC(C)c1ccccc1)CC(=O)N2 (stereo not given)	1.4%	17.4%	2.7	21.8%	9.7%
CCOc1ccc(CO[C@@H]2O[C@H](CO)[C@@H](O)[C@H](O)[C@H]2NC(C)=O)cc1OC	7.6%	24.0%	-1.4	15.8%	-4.3%
CCCN(CCC)c1nc2ccccc2nc1C(C#N)C(=O)OCCOC (stereo not given)	?	0.1%	-62.4*	-0.7%	23.1µM*
Cc1ccc(C)c(NC(=O)c2sc(Cl)nc2-c2ccccc2)c1	?	10.6%	8.5	8.8%	?
Cc1c(Cl)ccc2sc(N3CCN(C(=O)C4=COCCO4)CC3)nc12	?	-1.8%	-60.9*	-1.3%	?
Cc1cccc(CNC(=O)c2sc(=O)n(Cc3c(C)cccc3C)c2C)c1	?	?	-17.0	-13.7%	23.1µM*
CCOC(=O)c1c(C)[nH]c(C(=O)OCC(=O)NC(C)(C)C)c1C	?	-21.6%	-9.8	-4.5%	18.4µM*
COc1ccc(-n2ccc(=O)c(C(=O)O)n2)c(OC)c1	31.2%	5.3%	69.8	8.7%	0.8%
O=C(NCc1cccc(F)c1)c1cccc2c1C(=O)c1ccc(N3CCOCC3)cc1S2(=O)=O	?	5.5%	-0.1	-5.6%	?
SMILES	TDP1 cell CPT	HT1080 IDH1KD tx	IL-1B inflam inh	HT1080NT lethal	TDP1 cell noCPT
Cc1c(Br)c([N+](=O)[O-])nn1C(C)C(=O)N1CCCc2ccccc21 (stereo not given)	?	-7.7%	10.4	-2.7%	16.4µM*
CCOC(=O)C1CCCN(C(=O)c2sc3nc(C)nc(N(CC)CC)c3c2C)C1 (stereo not given)	23.1µM*	-7.1%	0.1	-0.5%[9.24 µM]	?
CS(=O)(=O)c1ccc(Cl)c(C(=O)OCC(=O)NC2CCCCCCC2)c1	-0.9%	3.2%	7.5	5.5%	3.3%
Cc1ccc(CNC(=O)CSc2nc3c(sc4ccccc43)c(=O)n2CCCN2CCCC2)cc1	23.1µM*	?	-90.2*	?	?
COc1ccccc1Nc1nn2c(=O)c3ccc(C(=O)N4CCC(C)CC4)cc3nc2s1	23.1µM*	-22.2%	-4.9	-12.4%	18.4µM*
O=C(c1ccc(CSc2nc3ccncc3[nH]2)cc1)N1CCCCCC1	?	?	48.3	?	?
COc1ccccc1-c1nc2c(c(SCC(=O)N3CCCCC3)n1)Cc1c(CO)cnc(C)c1O2	9.2µM*	-7.9%	-4.3	-18.3%	6.51µM*
CC(C)c1ccc2nc(N)sc2c1	20.1%	-6.9%	2.0	-7.6%	25.9µM*
Cc1ccc(NC(=S)NCc2ccc3[nH]c4c(c3c2)CCCC4)cc1	?	-20.8%	?	-4.6%	13µM*
COC(=O)c1ccccc1NC(=O)CSc1nc2ccccc2c(=O)[nH]1	?	-18.4%	9.6	-4.7%	-16.9%
Cc1c2ccccc2nc2c(F)c(NC(C)C)c(F)c(F)c12	?	-27.6%	-53.3*	-22.4%	?
Cc1ccc(S(=O)(=O)N(C)C[C@H]2Oc3ncc(-c4ccccc4)cc3C(=O)N([C@@H](C)CO)C[C@@H]2C)cc1	?	-1.1%	-27.9	3.5%	13µM*
Cc1ccccc1CSCc1nc(N)nc(Nc2ccccc2C)n1	?	-9.5%	-19.4	-3.9%	?
COc1cccc(/C(C)=N/NS(=O)(=O)c2ccc(Cl)cc2)c1	2.9%	-1.5%	26.5	2.2%	4.2%
O=C(C[n+]1cccc(C(=O)N/N=C/c2ccc(Br)cc2)c1)c1ccccc1	-0.7%	2.7%	-5.5	-5.0%	-11.1%
O=C(O)CCCCC1SCC2NC(=O)NC21 (stereo not given)	5.5%	1.4%	-56.5*	-10.9%	4.7%
COc1ccc(CNC(=O)c2c(O)c3ccccc3n(C)c2=O)cc1	6.4%	21.7%	-12.1	19.1%	-6.5%
CC1CCCN(C(=O)c2ccc(CSc3nc4ccncc4n3Cc3ccccc3)cc2)C1 (stereo not given)	16.4µM*	·	·	·	23.1µM*
C=CCN(CC=C)S(=O)(=O)c1ccc(NC(=S)NC(=O)c2ccco2)cc1	?	-0.1%[9.24 µM]	-21.1	-14.5%	18.4µM*
Nc1n[nH]c(CO)n1	1.4%	5.8%	-4.4	0.0%	9.1%
CN(C)S(=O)(=O)c1cccc(C(=O)Nc2n[nH]c(C(F)(F)F)n2)c1	22.2%	9.4%	20.9	0.4%	-1.2%

Bioassay records from PubChem.
